# The supplement of paper PMC4022240
# ± gives the standard deviation.
# T1: HaloTag-ATRX ADD domain (163-292)
# T1 chain: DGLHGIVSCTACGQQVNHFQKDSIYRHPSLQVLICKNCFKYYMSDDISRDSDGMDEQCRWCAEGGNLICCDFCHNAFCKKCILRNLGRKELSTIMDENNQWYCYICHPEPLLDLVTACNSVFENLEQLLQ
# Legend:
# Assay in all cases: peptide microarray binding signal (635 nm), min-max normalized on array (fraction of array maximum); higher = stronger binding
# Details in all cases: peptide region: H3 20-32
# [1] = target: T1, HaloTag-ATRX ADD domain (163-292)
# Summary of the method: (§1)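 Histone 13-mer peptide–cellulose conjugates were printed in triplicate on nitrocellulose with a Cy3 tracer, then blocked overnight at 4°C. Arrays were probed for 1 h at 4°C with biotin-labelled HaloTag reader fusions (10 nM to 1 μM) plus streptavidin-Alexa Fluor 647, or with rabbit histone antibodies (1:10,000 to 1:2,000) plus anti-rabbit Alexa 647. An Axon GenePix 4000B scanned 635 nm for signal and 532 nm for misprints. Binding signal is the triplicate-spot mean intensity, min-max scaled per library.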
# [2] = target: HaloTag-ING2 PHD (mouse Ing2 200-280)
# Summary of the method: as §1
# [3] = target: anti-H3K4me3 antibody ab8580
# Summary of the method: as §1
# [4] = target: anti-H3K9me3 antibody ab8898
# Summary of the method: as §1
# [5] = peptide modifications: H3R26me2a H3K27me2, binder concentration: 1:2,000 dilution
# [6] = peptide modifications: H3R26me2a H3K27me2, binder concentration: 1:10,000 dilution
# [7] = peptide modifications: H3R26me2a H3K27me3, binder concentration: 1:2,000 dilution
# [8] = peptide modifications: H3R26me2a H3K27me3, binder concentration: 1:10,000 dilution
# [9] = peptide modifications: H3R26me2a, binder concentration: 1:2,000 dilution
# [10] = peptide modifications: H3R26me2a, binder concentration: 1:10,000 dilution
# [11] = peptide modifications: H3R26me2s H3K27ac, binder concentration: 1:2,000 dilution
# [12] = peptide modifications: H3R26me2s H3K27ac, binder concentration: 1:10,000 dilution
# [13] = peptide modifications: H3R26me2s H3K27me1, binder concentration: 1:2,000 dilution
# [14] = peptide modifications: H3R26me2s H3K27me1, binder concentration: 1:10,000 dilution
binder,measurement,setting,value
LATKAARKSAPAT [H3 20-32 L A T K A A Rme2a Kme2 S A P A T],peptide microarray binding signal,"[1]; peptide modifications: H3R26me2a H3K27me2, binder concentration: 50 nM",0.004984 ± 4.8e-05
same,peptide microarray binding signal,"[1]; peptide modifications: H3R26me2a H3K27me2, binder concentration: 500 nM",0.00857 ± 0.00072
same,peptide microarray binding signal,"[2]; peptide modifications: H3R26me2a H3K27me2, binder concentration: 10 nM",0.0166 ± 0.00092
same,peptide microarray binding signal,"[2]; peptide modifications: H3R26me2a H3K27me2, binder concentration: 100 nM",0.0255 ± 0.00049
same,peptide microarray binding signal,[3]; [5],0.0097 ± 0.0011
same,peptide microarray binding signal,[3]; [6],0.0118 ± 0.00089
same,peptide microarray binding signal,[4]; [5],0.0051 ± 0.00036
same,peptide microarray binding signal,[4]; [6],0.00363 ± 7.8e-05
LATKAARKSAPAT [H3 20-32 L A T K A A Rme2a Kme3 S A P A T],peptide microarray binding signal,"[1]; peptide modifications: H3R26me2a H3K27me3, binder concentration: 50 nM",0.00539 ± 0.00011
same,peptide microarray binding signal,"[1]; peptide modifications: H3R26me2a H3K27me3, binder concentration: 500 nM",0.0116
same,peptide microarray binding signal,"[2]; peptide modifications: H3R26me2a H3K27me3, binder concentration: 10 nM",0.0206 ± 0.0011
same,peptide microarray binding signal,"[2]; peptide modifications: H3R26me2a H3K27me3, binder concentration: 100 nM",0.0261 ± 0.0021
same,peptide microarray binding signal,[3]; [7],0.0393 ± 0.004
same,peptide microarray binding signal,[3]; [8],0.0294 ± 0.0026
same,peptide microarray binding signal,[4]; [7],0.0809 ± 0.0092
same,peptide microarray binding signal,[4]; [8],0.052 ± 0.0034
LATKAARKSAPAT [H3 20-32 L A T K A A Rme2a K S A P A T],peptide microarray binding signal,"[1]; peptide modifications: H3R26me2a, binder concentration: 50 nM",0.00357 ± 0.0001
same,peptide microarray binding signal,"[1]; peptide modifications: H3R26me2a, binder concentration: 500 nM",0.00624 ± 0.00038
same,peptide microarray binding signal,"[2]; peptide modifications: H3R26me2a, binder concentration: 10 nM",0.00806 ± 0.00052
same,peptide microarray binding signal,"[2]; peptide modifications: H3R26me2a, binder concentration: 100 nM",0.0122 ± 0.0012
same,peptide microarray binding signal,[3]; [9],0.00525 ± 0.00065
same,peptide microarray binding signal,[3]; [10],0.004907 ± 3.6e-05
same,peptide microarray binding signal,[4]; [9],0.00334 ± 0.00044
same,peptide microarray binding signal,[4]; [10],0.00294 ± 6.7e-05
LATKAARKSAPAT [H3 20-32 L A T K A A Rme2s Kac S A P A T],peptide microarray binding signal,"[1]; peptide modifications: H3R26me2s H3K27ac, binder concentration: 50 nM",0.00495 ± 0.00035
same,peptide microarray binding signal,"[1]; peptide modifications: H3R26me2s H3K27ac, binder concentration: 500 nM",0.00714 ± 0.00025
same,peptide microarray binding signal,"[2]; peptide modifications: H3R26me2s H3K27ac, binder concentration: 10 nM",0.0155 ± 0.00088
same,peptide microarray binding signal,"[2]; peptide modifications: H3R26me2s H3K27ac, binder concentration: 100 nM",0.0127 ± 0.00058
same,peptide microarray binding signal,[3]; [11],0.00574 ± 0.0007
same,peptide microarray binding signal,[3]; [12],0.00491 ± 7.1e-05
same,peptide microarray binding signal,[4]; [11],0.0064 ± 0.0001
same,peptide microarray binding signal,[4]; [12],0.00715 ± 0.0006
LATKAARKSAPAT [H3 20-32 L A T K A A Rme2s Kme S A P A T],peptide microarray binding signal,"[1]; peptide modifications: H3R26me2s H3K27me1, binder concentration: 50 nM",0.00511 ± 6.7e-05
same,peptide microarray binding signal,"[1]; peptide modifications: H3R26me2s H3K27me1, binder concentration: 500 nM",0.00771 ± 0.00038
same,peptide microarray binding signal,"[2]; peptide modifications: H3R26me2s H3K27me1, binder concentration: 10 nM",0.0191 ± 0.00015
same,peptide microarray binding signal,"[2]; peptide modifications: H3R26me2s H3K27me1, binder concentration: 100 nM",0.02409 ± 0.00015
same,peptide microarray binding signal,[3]; [13],0.00608 ± 0.0005
same,peptide microarray binding signal,[3]; [14],0.00845 ± 0.00053
same,peptide microarray binding signal,[4]; [13],0.00384 ± 0.00014
same,peptide microarray binding signal,[4]; [14],0.00283 ± 4.9e-05
